# Unmarked numbers belong to inactive results. Inconclusive results are not listed. Where a call stands in place of a potency, no number is given. Activity calls are given as the source filed them. Unless noted, calls follow the shape of the dose curve; as a rule, active = well fitted curve in the direction sought with a large enough effect; inconclusive = small, poorly fitted or top-dose-only effect, or another doubt; inactive = no such curve, though single readings can be large; an effect the other way counts as inactive or inconclusive.
# Tests used:
# [1] = AP1 Signaling Pathway (AID 357; active = well fitted curve in either direction with a large enough effect, not every such curve was filed as active); conditions: ME-180 AP-1-bla reporter, EGF-induced, beta-lactamase ratio, 5 h; at 7.69 µM (top of the series) unless noted
# Summary of the method: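 ME-180 cells with beta-lactamase reporter under AP-1 response element, stimulated with EC50 EGF; compounds tested in titration series, 5 h at 37 °C. CCF4 substrate added 2.5 h at room temperature; 460/530 nm emission ratio gave %activity and AC50.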
# [2] = molecular target: Cytochrome P450 1A2 (Homo sapiens) (UniProt P05177); assay: p450-cyp1a2 (AID 410; calls by dose curve; also: potency is read from the fitted curve at half-maximal effect)
# Summary of the method: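 O-Demethylation of luciferin 6' methyl ether by human CYP1A2 is monitored as luciferase luminescence. Substrate sits at Km (100uM); enzyme is 20nM. Values are scaled to 57 uM furafylline as maximal inhibition.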
# [3] = NFAT Signaling Pathway (AID 444; active = well fitted curve in either direction with a large enough effect, not every such curve was filed as active;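 also: carbachol stimulus at about its EC50 of 1 µM final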); conditions: Jurkat NFAT-bla M1, carbachol, beta-lactamase ratio, 5 h; at 7.69 µM (top of the series) unless noted
# Summary of the method: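 Read-out: CCF4 FRET ratio (460 nm/530 nm) after 1 h RT dye loading, used for %activity and AC50 from titration series. Cells: Jurkat NFAT-β-lactamase/M1 line, treated with compound plus 1 uM carbachol for 5 h, 37 °C.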
# [4] = Stat Signaling Pathway (AID 446; active = well fitted curve in either direction with a large enough effect, not every such curve was filed as active;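 also: ME-180 cervical cancer cells given 40 pM IL-6 alongside compound; SIE-controlled beta-lactamase reporter measured as 460/530 nm FRET emission ratio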); conditions: ME-180 (cervical carcinoma) SIE beta-lactamase reporter, IL-6 stimulated, 5 h; at 7.69 µM (top of the series) unless noted
# Summary of the method: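 Overnight-plated ME-180 cells bearing a STAT Inducible Element beta-lactamase reporter; 5 h co-exposure to compound and 40 pM IL-6; values normalized to 300 pM IL-6 and 125 nM JAK inhibitor controls.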
# [5] = molecular target: Glucocorticoid receptor (Homo sapiens) (UniProt P04150); assay: GR-GFP Redistribution (AID 450;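 active = compounds whose dose series gives a full or clear partial fitted curve of increased nuclear translocation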; also: potency is read from the fitted curve at half-maximal effect); conditions: U2OS GR-GFP nuclear translocation, laser cytometry, 2 h
# [6] = molecular target: Glucocorticoid receptor (Homo sapiens) (UniProt P04150); assay: GR-EFC Redistribution (AID 451; calls by dose curve; also: potency is read from the fitted curve at half-maximal effect); conditions: CHO-K1 GR-EFC translocation, beta-gal luminescence, 2 h
# Summary of the method: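 Translocation of GR-ED fusion to nuclear EA restores b-gal, read by luminescence after 1 h room-temperature detection. Engineered CHO-K1 biosensor cells, 1,000/well, exposed 2 h at 37 C to titrations up to 46 uM final.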
# [7] = molecular target: Mitogen-activated protein kinase 10 (Mus musculus) (UniProt Q61831); assay: JNK3 AlphaScreen Assay (AID 530; active = well fitted curve in either direction with a large enough effect, not every such curve was filed as active;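 also: kinase came from lysate of stimulated human HepG2 cells; signal reports phosphorylation of biotinylated GST-cJun 1-79 at Ser73 with 10 µM ATP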)
# Summary of the method: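 qHTS titrations with 15 min compound pre-incubation before adding ATP (10 uM final). Read-out: AlphaScreen of Ser73-phosphorylated biotin-GST-cJun using HepG2 lysate JNK3 activated by IL-1β and TNFα.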
# [8] = molecular target: 3',5'-cyclic-AMP phosphodiesterase 4B (Homo sapiens) (UniProt Q07343); assay: qHTS Assay for Inhibitors of PDE-IV (AID 607; active = well fitted activation curve with a large enough effect in the main read-out, with a control signal flat, not every such curve was filed as active)
# Summary of the method: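 Live HEK293 cells with a modified cyclic nucleotide-gated (CNG) channel report intracellular cAMP via membrane-potential dye fluorescence (ex 535/em 590 nm). Endogenous PDE-IV was targeted. Compounds were tested at up to 22.9 uM final; RO 20-1724 100 uM served as control.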
# [9] = molecular target: Guanine nucleotide-binding protein G(i) subunit alpha-1 (Homo sapiens) (UniProt P63096); assay: qHTS Assay for Inhibitors of RGS12 GoLoco Motif Activity (Green Fluorophore) (AID 879);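 also: negative values mean loss of peptide binding seen as reduced polarization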
# Summary of the method: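 A drop in FITC polarization marked displacement of the FITC-tagged RGS12 GoLoco peptide (10 nM) from Gαi1 (50 nM). Compounds were incubated 10 min at room temperature in Tris pH 7.5 buffer containing 150 mM NaCl, 0.1 mM GDP and 0.05% NP40; unlabeled peptide titration served as control.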
# [10] = molecular target: Cytochrome P450 3A4 (Homo sapiens) (UniProt P08684); assay: qHTS Assay for Activators of Cytochrome P450 3A4 (AID 885); also: nearly all actives have a fitted effect of over 65% in size
# Summary of the method: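 Using 20nM recombinant human CYP3A4 in potassium phosphate (200mM), substrate Luciferin-PPXE at 25uM, luminescent luciferin detection followed a 60-min RT NADPH reaction; data scaled to 57 uM ketoconazole.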
# [11] = qHTS Assay for Identification of Small Molecule Agonists for Thrombopoietin (TPO) Signaling Pathway (AID 917)
# Summary of the method: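 Quantitative HTS for pathway activators: compounds were pin-transferred onto IL-3-starved Ba/F3 cells expressing human TPO receptor, TPO was added at its EC50 (26 pM final), and after 24 hrs at 37 C reporter luciferase was measured.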
# [12] = molecular target: Muscarinic acetylcholine receptor M1 (Rattus norvegicus) (UniProt P08482); assay: qHTS Assay for Antagonists of Acetylcholine Muscarinic M1 Receptor: Measurement of IP-One Response (AID 944); also: nearly all actives have a fitted effect of over 75% in size; also: potency is read from the fitted curve at half-maximal effect
# Summary of the method: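 Antagonist mode with rat M1 receptor transfected into CHO cells. Compound is added first for 10 min, carbachol at its EC80 follows for 30 min, and lysis reagents then allow TR-FRET detection of accumulated IP1.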
# [13] = molecular target: Pyruvate kinase (Leishmania mexicana) (UniProt Q27686); assay: qHTS Validation Assay for Inhibitors of Leishmania Mexicana Pyruvate Kinase (AID 945)
# Summary of the method: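 Compounds are tested as eight-point concentration series. Reactions contain 0.2 nM LmPYK E451W, 0.5 mM PEP, 0.1 mM ADP, 7 mM MgCl2 and 50 mM KCl at pH 7.2, run 1 h at room temperature, then read by PKLight luminescence.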
# [14] = molecular target: Pyruvate kinase PKM (Homo sapiens) (UniProt P14618); assay: qHTS Assay for Activators of Human Muscle Pyruvate Kinase (AID 954; active = well fitted curve in the direction sought with a large enough effect, not every such curve was filed as active)
# Summary of the method: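 Screening used highly purified human pyruvate kinase M2 under submaximal activity, with PEP at its Km and ADP below Km. After an hour at room temperature, ATP was read by luciferase luminescence.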
# [15] = molecular target: Alpha-galactosidase A (Homo sapiens) (UniProt P06280); assay: Counterscreen for Glucocerebrosidase Inhibitors: qHTS Assay for Human alpha-Galactosidase at pH 4.5 (AID 992)
# Summary of the method: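 Each compound is preincubated briefly with 2 nM enzyme before substrate addition (80 uM); plates then sit 20 min at ambient temperature, are quenched with 1M NaOH/1M glycine, and read fluorometrically.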
# [16] = molecular target: alpha-glucosidase (Oryza sativa, rice) (UniProt Q653V4); assay: Counterscreen for Glucocerebrosidase Inhibitors: qHTS Assay for Rice alpha-Glucosidase at pH 5.0 (AID 997)
# Summary of the method: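 Endpoint fluorogenic assay at pH 5.0: compounds (0.7 nM to 77 uM) titrated against 4 nM rice enzyme and 400 uM 4-MU-alpha-glucoside for 20 min at room temperature; NaOH/glycine stop, read ex 365/em 440 nm, Hill-fitted AC50.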
# [17] = molecular target: Cytochrome P450 2D6 (Homo sapiens) (UniProt P10635); assay: qHTS Assay for Inhibitors and Substrates of Cytochrome P450 2D6 (AID 891); also: potency is read from the fitted curve at half-maximal effect; nearly all actives have a fitted effect of over 60% in size
# Summary of the method: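 Luminescent read-out of luciferin formed by 5 nM human CYP2D6 demethylating 30 uM Luciferin-ME EGE (Km level) over 60 min at room temperature after NADPH regeneration addition. Data normalized to full inhibition by 1.43 uM quinidine.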
# [18] = molecular target: Muscarinic acetylcholine receptor M1 (Rattus norvegicus) (UniProt P08482); assay: qHTS Assay for Antagonists of Acetylcholine Muscarinic M1 Receptor: Kinetic Measurement of Intracellular Calcium Response (AID 943); also: nearly all actives have a fitted effect of over 75% in size; also: potency is read from the fitted curve at half-maximal effect;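 as to activity change, negative = inhibition: Fluo-4 calcium signal as peak divided by basal fluorescence over 4 min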
# Summary of the method: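 Antagonism is measured as inhibition of the carbachol-evoked calcium rise in CHO cells transfected with rat M1. Cells are dye-loaded, exposed to compound for 10 min, then stimulated with 100 nM carbachol (EC80).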
# [19] = qHTS Assay for Identification of Small Molecule Antagonists for NFkB Signaling Pathway (AID 895; active = well fitted inhibition curve with a large enough effect in the signal ratio, with a control signal flat, not every such curve was filed as active; the % refers to the signal ratio)
# Summary of the method: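 Beta-lactamase reporter read-out (460 and 530 nm emission ratio, 405 nm excitation, 2 hrs substrate loading RT) after 5 hr stimulation with 10 pM TNF alpha in compound-treated NFkB-bla ME-180 cells in low-serum medium.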
# Chain of Pyruvate kinase PKM (Homo sapiens) (P14618 whole entry, looked up): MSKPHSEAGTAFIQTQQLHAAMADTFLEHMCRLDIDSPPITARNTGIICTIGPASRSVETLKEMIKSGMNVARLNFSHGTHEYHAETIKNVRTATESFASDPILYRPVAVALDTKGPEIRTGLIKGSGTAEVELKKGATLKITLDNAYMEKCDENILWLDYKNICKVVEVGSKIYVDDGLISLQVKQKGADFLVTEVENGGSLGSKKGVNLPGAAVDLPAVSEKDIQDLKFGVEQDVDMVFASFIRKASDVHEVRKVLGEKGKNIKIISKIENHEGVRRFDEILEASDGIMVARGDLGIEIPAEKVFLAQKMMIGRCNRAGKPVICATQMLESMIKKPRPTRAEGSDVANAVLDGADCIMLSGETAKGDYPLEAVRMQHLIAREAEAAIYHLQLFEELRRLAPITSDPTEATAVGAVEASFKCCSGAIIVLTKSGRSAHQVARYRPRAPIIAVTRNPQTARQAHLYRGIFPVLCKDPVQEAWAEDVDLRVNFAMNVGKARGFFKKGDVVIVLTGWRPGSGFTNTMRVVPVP
# Chain of Glucocorticoid receptor (Homo sapiens) (P04150 whole entry, looked up, the tested form may be a part): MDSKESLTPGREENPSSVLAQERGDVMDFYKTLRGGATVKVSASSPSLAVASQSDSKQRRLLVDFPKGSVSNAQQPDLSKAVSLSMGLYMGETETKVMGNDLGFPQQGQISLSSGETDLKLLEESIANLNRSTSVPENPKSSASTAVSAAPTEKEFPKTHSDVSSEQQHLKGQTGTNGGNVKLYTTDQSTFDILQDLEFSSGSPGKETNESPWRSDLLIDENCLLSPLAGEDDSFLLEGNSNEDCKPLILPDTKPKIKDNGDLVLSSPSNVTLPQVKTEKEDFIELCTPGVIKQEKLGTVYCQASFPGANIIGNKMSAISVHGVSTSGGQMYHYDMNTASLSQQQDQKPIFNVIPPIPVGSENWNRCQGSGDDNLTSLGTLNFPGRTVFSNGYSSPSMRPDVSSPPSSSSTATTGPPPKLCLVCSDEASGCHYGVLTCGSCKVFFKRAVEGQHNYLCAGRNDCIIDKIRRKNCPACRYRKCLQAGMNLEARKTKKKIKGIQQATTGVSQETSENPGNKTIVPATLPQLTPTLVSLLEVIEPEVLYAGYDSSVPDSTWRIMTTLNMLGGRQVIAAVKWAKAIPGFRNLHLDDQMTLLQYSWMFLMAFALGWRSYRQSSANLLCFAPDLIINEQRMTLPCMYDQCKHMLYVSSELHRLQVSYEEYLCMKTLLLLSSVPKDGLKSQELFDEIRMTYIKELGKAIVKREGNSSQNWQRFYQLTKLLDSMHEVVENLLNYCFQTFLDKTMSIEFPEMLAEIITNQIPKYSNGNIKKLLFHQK
# Chain of Cytochrome P450 3A4 (Homo sapiens) (P08684 whole entry, looked up): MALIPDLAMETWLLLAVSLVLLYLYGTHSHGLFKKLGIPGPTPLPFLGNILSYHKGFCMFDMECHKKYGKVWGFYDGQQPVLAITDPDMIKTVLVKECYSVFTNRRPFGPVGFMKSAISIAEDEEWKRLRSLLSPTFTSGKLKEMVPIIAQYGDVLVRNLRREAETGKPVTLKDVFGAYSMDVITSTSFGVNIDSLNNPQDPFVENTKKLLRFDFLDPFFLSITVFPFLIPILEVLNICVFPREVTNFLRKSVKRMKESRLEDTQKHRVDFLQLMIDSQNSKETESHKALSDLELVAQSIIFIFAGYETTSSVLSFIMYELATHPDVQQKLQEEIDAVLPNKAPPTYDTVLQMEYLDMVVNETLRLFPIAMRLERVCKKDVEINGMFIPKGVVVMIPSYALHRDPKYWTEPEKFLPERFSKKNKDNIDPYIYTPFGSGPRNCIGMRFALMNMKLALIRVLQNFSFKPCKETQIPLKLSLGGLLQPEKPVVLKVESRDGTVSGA
# Chain of Guanine nucleotide-binding protein G(i) subunit alpha-1 (Homo sapiens) (P63096 whole entry, looked up): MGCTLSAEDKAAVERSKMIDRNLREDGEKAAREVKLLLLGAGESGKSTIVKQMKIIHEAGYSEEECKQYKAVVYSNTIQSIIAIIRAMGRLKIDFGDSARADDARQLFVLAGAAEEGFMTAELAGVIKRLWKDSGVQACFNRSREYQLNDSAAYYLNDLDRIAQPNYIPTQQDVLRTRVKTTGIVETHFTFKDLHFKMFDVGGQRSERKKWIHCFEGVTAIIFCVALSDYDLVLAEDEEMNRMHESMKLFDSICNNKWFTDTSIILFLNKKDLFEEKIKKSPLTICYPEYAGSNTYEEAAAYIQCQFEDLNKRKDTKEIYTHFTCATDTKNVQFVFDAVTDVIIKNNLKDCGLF
# Chain of Muscarinic acetylcholine receptor M1 (Rattus norvegicus) (P08482 whole entry, looked up): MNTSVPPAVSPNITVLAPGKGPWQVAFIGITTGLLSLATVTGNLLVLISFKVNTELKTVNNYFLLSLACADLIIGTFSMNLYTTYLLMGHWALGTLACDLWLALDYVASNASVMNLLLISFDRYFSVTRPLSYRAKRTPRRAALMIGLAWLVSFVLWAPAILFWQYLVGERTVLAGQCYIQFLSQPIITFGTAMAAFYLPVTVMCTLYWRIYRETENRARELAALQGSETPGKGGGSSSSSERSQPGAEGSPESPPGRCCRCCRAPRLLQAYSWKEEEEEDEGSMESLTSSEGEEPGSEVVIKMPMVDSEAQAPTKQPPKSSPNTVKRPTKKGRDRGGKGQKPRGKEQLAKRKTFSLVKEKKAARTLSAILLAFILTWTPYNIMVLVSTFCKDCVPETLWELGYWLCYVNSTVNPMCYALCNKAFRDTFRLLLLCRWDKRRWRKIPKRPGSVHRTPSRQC
# Chain of Alpha-galactosidase A (Homo sapiens) (P06280 whole entry, looked up): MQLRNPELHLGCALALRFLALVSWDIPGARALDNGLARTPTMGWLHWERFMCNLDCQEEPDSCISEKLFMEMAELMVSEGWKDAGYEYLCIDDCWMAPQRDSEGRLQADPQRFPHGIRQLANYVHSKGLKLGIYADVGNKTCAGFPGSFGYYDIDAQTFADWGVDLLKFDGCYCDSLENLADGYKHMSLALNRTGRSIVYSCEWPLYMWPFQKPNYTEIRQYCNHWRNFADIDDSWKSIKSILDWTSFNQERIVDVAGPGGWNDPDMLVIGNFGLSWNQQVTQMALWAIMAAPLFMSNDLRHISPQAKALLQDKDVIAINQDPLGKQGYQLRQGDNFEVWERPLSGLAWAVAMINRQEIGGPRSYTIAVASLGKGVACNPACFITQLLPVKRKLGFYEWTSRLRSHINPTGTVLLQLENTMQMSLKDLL
# Chain of 3',5'-cyclic-AMP phosphodiesterase 4B (Homo sapiens) (Q07343 whole entry, looked up): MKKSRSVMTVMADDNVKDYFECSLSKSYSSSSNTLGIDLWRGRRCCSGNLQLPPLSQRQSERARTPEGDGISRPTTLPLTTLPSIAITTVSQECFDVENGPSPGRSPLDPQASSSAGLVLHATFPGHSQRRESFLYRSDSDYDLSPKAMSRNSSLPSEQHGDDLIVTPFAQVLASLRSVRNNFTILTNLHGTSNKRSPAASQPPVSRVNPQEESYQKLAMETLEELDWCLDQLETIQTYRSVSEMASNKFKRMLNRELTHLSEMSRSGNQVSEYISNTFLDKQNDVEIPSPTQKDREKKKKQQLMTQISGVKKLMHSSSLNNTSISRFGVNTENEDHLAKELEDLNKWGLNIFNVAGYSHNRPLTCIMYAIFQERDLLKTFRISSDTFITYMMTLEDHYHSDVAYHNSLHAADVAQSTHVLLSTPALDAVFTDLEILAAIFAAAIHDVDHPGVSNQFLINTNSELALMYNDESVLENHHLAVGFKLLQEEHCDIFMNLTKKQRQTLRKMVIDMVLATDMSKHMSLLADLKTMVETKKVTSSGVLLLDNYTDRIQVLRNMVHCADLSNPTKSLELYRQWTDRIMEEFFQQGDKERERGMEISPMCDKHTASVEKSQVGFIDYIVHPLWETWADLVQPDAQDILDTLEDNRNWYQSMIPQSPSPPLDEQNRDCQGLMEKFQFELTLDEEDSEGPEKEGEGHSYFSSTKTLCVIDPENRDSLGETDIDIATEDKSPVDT
# Chain of Cytochrome P450 1A2 (Homo sapiens) (P05177 whole entry, looked up): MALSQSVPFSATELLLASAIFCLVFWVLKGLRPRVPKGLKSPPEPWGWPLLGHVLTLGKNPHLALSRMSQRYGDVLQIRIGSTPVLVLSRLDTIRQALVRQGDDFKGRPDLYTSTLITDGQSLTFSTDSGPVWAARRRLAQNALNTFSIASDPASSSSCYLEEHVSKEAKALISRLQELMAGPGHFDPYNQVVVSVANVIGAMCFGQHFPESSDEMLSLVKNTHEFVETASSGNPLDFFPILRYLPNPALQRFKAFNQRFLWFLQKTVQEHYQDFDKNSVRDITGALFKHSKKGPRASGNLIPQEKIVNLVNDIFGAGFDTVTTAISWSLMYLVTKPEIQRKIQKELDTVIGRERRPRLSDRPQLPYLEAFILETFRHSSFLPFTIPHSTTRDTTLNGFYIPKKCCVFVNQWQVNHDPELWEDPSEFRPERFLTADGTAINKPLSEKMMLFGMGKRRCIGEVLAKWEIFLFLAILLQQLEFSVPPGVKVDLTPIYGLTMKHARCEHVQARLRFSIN
# Chain of Pyruvate kinase (Leishmania mexicana) (Q27686 2-499 E452W): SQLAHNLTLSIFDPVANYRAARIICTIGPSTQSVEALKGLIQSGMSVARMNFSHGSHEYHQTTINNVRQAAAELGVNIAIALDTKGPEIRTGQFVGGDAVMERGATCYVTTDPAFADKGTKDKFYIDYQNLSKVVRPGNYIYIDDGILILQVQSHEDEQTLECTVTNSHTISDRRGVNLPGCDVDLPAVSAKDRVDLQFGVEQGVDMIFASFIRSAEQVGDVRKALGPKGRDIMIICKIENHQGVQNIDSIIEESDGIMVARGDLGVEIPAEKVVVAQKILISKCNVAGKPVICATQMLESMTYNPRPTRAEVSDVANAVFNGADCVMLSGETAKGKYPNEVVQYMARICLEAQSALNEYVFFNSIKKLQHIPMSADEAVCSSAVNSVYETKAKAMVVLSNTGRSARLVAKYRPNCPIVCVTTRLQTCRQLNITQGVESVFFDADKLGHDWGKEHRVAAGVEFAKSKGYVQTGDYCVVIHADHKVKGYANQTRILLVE
SMILES,"activity change, negative = inhibition [1]",Potency [2],"activity change, negative = inhibition [3]","activity, negative = inhibition [4]",Potency [5] [µM],Potency [6] [µM],Potency [7],outcome [8],outcome [9],Potency [10],outcome [11],Potency [12],outcome [13],outcome [14],outcome [15],outcome [16],Potency [17],Potency [18],Potency [19]
C[C@@]12CC[C@H]3[C@@H](CC[C@@H]4C[C@H](O)CC[C@]43C)[C@H]1CC[C@H]2O,-12.3% [at 38 µM],15.8 µM (active),6.96% [at 38 µM],24.5% [at 38 µM],> 46,> 46,inactive,inactive,inactive,inactive,inactive,inactive,inactive,inactive,inactive,inactive,,,
COc1ccc2c(c1)[C@]13CCCC[C@@H]1[C@H](C2)NCC3,15.6% [at 38 µM],inactive,4.42% [at 38 µM],-11.2% [at 38 µM],> 46,> 46,,inactive,inactive,inactive,inactive,inactive,inactive,inactive,inactive,inactive,6.31 µM (active),,
C[Se]C[C@@H](N)C(=O)O,1.98% [at 38 µM],inactive,5.06% [at 38 µM],-28.4% [at 38 µM],> 46,,inactive,inactive,inactive,inactive,inactive,inactive,inactive,inactive,inactive,inactive,,inactive,
CO[C@@H]1CC=C2CCN3CCC4=C(CC(=O)OC4)[C@]23C1,6.22% [at 38 µM],inactive,-0.774% [at 38 µM],-4.68% [at 38 µM],> 46,> 46,inactive,inactive,inactive,inactive,inactive,inactive,inactive,inactive,inactive,inactive,,,
CC(=O)OCC1=C(C(=O)[O-])N2C(=O)[C@@H](NC(=O)CCC[C@@H](N)C(=O)[O-])[C@@H]2SC1.[Zn+2],13.1% [at 38 µM],inactive,1.01% [at 38 µM],-13.9% [at 38 µM],> 46,> 46,inactive,inactive,inactive,,inactive,inactive,inactive,inactive,inactive,inactive,,inactive,inactive
NC(=O)CN1C[C@@H](O)CC1=O,2.98% [at 38 µM],inactive,17.8% [at 38 µM],-8.38% [at 38 µM],> 46,> 46,inactive,inactive,inactive,,inactive,inactive,inactive,inactive,inactive,inactive,,,
CCCN1CC[C@@H]2c3cc(O)ccc3CC[C@H]21,-14.4% [at 38 µM],inactive,-28.7% [at 38 µM],-6.76% [at 38 µM],> 46,> 46,inactive,,inactive,,inactive,14.1 µM (active),inactive,inactive,inactive,inactive,,14.1 µM (active),inactive

# Source: PubChem BioAssay (NCATS)
